# In PubChem BioAssay (NCATS):
# Results filed as inconclusive are left out. A call without a number means that no potency is given here. Unmarked numbers belong to inactive results. The source made the active and inactive calls. Calls follow the shape of the dose curve; as a rule, active = well fitted activation curve with a large enough effect; inconclusive = small, poorly fitted or top-dose-only effect; inactive = flat fitted curve, though single readings scatter.
# Assay: Primary redox qHTS assay for identification of artifact compounds. (AID 1845223)
# Conditions: Amplex Red/HRP redox cycling with DTT, fluorescence; series mostly up to 53.8 µM
# In short: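 Amplex Red (25 uM) and HRP (250 mU/mL) in HBSS, with compounds for 15 min, then 250 uM DTT for 30 min, room temperature, dark. Fluorescence 525/598 nm read; normalized to DMSO and 10 uM DA3003; Hill fit.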
# Potency is read from the fitted curve at half-maximal effect.
SMILES,Potency,redox activity (% of DA3003)
CC(=O)Oc1cc2c(s1)CCN([C@H](C(=O)C1CC1)c1ccccc1F)C2,inactive,–
C[C@@H]1CC[C@]2(C(=O)O)CC[C@]3(C)C(=CCC4[C@]5(C)C(CC[C@]43C)C(C)(C)[C@@H](O)[C@H](O)[C@@H]5O)C2[C@]1(C)O (some centres undefined),inactive,–
CC(=O)N[C@H]1CCN(c2ccc(C3=NOC(CN[S+](=O)([O-])C(C)C)C3)cc2F)C1 (some centres undefined),inactive,–
CC1(C)CC2C(O)C3=C(CC(C)(O)C2C1)C(=O)OC3O (centres undefined),inactive,–
CC(=O)OC[C@@]12[C@H](O)C[C@@H](C)[C@]3(C[C@@H](c4ccoc4)OC3=O)[C@H]1C[C@H](O)C[C@]21CO1,inactive,–
C/C1=C\C[C@H](O[C@@H]2O[C@H](CO)[C@@H](O)[C@H](O)[C@H]2O)/C(C)=C/[C@H]2OC(=O)[C@H](C)[C@@H]2CC1,inactive,–
O=C(O)c1n[nH]c2c1C[C@H]1C[C@@H]21,inactive,–
C1CCN2CC3C[C@@H](CN4CCCC[C@@H]34)[C@H]2C1,inactive,–
CNC(=O)COC(=O)NCCC1CCN(c2cccc(C)n2)CC1,inactive,–
CC1OC(OC2C(C)OC(OC3C(OC(=O)/C=C/c4ccc(O)cc4)C(CO)OC(OC4(COC(=O)/C=C/c5ccc(O)cc5)OC(CO)C(O)C4O)C3OC3OCC(O)(CO)C3O)C(O)C2O)C(O)C(O)C1O (centres undefined),–,-13.7% [at 11.5 µM]
COc1c(C)c(OCC=C(C)C)cc2c1C(=O)NC2=O,inactive,–
CC1(C)CCC(C)(C)c2cc3c(cc21)Sc1ccccc1N=C3c1ccc(C(=O)O)cc1,inactive,–
C=C[C@H]1[C@H](O[C@@H]2O[C@H](CO[C@@H]3OC[C@](O)(CO)[C@H]3O)[C@@H](O)[C@H](O)[C@H]2O)OC=C2C(=O)OCC[C@H]21,3.27 µM (active),–
Cc1nn(C)c2c1C(c1ccc(C(F)(F)F)cc1)C(C#N)=C(N)O2 (centres undefined),4.23 µM (active),–
CC(=O)c1cnc2ccc(-c3cc(Cl)c(O)c(Cl)c3)nc2c1NC1CCC(CN(C)C)CC1 (centres undefined),–,2.52% [at 11.5 µM]
CC1(C(=O)O)CCCC2(C)C1CCC13CC(CCC21)C1(CO)OC31 (centres undefined),inactive,–
COc1ccc(/C=C/C(=O)O[C@@H]2[C@@H](O)[C@H](C)O[C@@H](OC3C4C=COC(O[C@@H]5O[C@H](CO)[C@@H](O)[C@H](O)[C@H]5O)C4C4(CO)OC34)[C@@H]2O)cc1OC (some centres undefined),inactive,–
COC(=O)C[C@@H]1C(C(=O)O)=CO[C@@H](O[C@@H]2O[C@H](CO)[C@@H](O)[C@H](O)[C@H]2O)/C1=C\COC(=O)/C=C\c1ccccc1,inactive,–
O=C1CC(c2ccc([N+](=O)[O-])cc2)=NN1c1ccccc1,inactive,–
O=C1Nc2ccc(O)cc2O[C@H]1O[C@@H]1O[C@H](CO)[C@@H](O)[C@H](O)[C@H]1O,inactive,–

SMILES,Potency,redox activity (% of DA3003)
O=C(O)C[C@H]1CCC(=O)[C@@H]1C/C=C\CCOC1OC(CO)C(O)C(O)C1O (some centres undefined),inactive,–
COc1cc(N2CCC(N(C)C)CC2)ccc1Nc1ncc(Cl)c(Nc2ccccc2P(C)(C)=O)n1,inactive,–
COc1ncc(-c2ccc3c(Nc4cc(Oc5cc(F)cc(F)c5)cc(C(=O)O)c4)c(S(=O)(=O)NC4CC4)cnc3c2)c(OC)n1,inactive,–
Cc1[nH]cnc1C1CCN(c2nc3cccc4c3n2CCC4=O)CC1,inactive,–
C[C@@H]1O[C@@H](O[C@H]2[C@H](O[C@H]3CC[C@@]4(C)C(CC[C@]5(C)C4CC=C4[C@@H]6CC(C)(C)CC[C@]6(C(=O)O)CC[C@]45C)[C@]3(C)CO)OC[C@H](O)[C@@H]2O)[C@H](O)[C@H](O[C@@H]2OC[C@@H](O)[C@H](O)[C@H]2O)[C@H]1O (some centres undefined),–,0.416% [at 11.5 µM]
CC(C)CC(=O)O[C@@H]1OC=C(CO[C@@H]2O[C@H](CO[C@@H]3O[C@H](CO)[C@@H](O)[C@H](O)[C@H]3O)[C@@H](O)[C@H](O)[C@H]2O)[C@H]2C[C@H](O)[C@@H](CO)[C@@H]12,inactive,–
COc1c2c(c(C)c3c1C(=O)OC3)O[C@@]1(C)C[C@@H](O)[C@]34O[C@](OC)(CC[C@]3(C)[C@H]1C2)OC4(C)C,inactive,–
CC(C)(O)C1CC=C(C(=O)OCC2OC(Oc3c(O)cc(C(=O)O)cc3O)C(O)C(O)C2O)CC1 (centres undefined),inactive,–
C=C1CCC2C(C)(C(=O)O)CC(O)CC2(C)C1CC/C(C)=C/C(=O)O (centres undefined),inactive,–
CC1NC(=O)C(Cc2c[nH]c3ccccc23)NC1=O (centres undefined),inactive,–
O=c1ccn(C2OC(CO)C(O)C2O)c(=O)[nH]1 (centres undefined),inactive,–
CC(C)C1=CC2=CCC3[C@](C)(CCC[C@@]3(C)C(=O)O)C2CC1=O (some centres undefined),inactive,–
CCN[C@@H]1C[C@H](N)[C@@H](O[C@H]2OC(CN)=CC[C@H]2N)[C@H](O)[C@H]1O[C@H]1OC[C@](C)(O)[C@H](NC)[C@H]1O,inactive,–
CC1OC(OC2C(O)C(C(=O)O)OC(OC3CCC4(C)C(CCC5(C)C4C=CC4=C6CC(C)(C)CC(O)C6(C)CCC45C)C3(C)C)C2OC2OCC(O)C(O)C2O)C(O)C(O)C1O (centres undefined),–,18.4% [at 11.5 µM]
O=C(O[C@H]1[C@@H]2C[C@@H]3OC[C@@](O)([C@H]2[C@H](O[C@@H]2O[C@H](CO)[C@@H](O)[C@H](O)[C@H]2O)O3)[C@@H]1O)c1ccccc1,inactive,–
CC/C=C/CC1=C(CCCCCCCC(=O)O)CCC1=O,inactive,–
CC(C)(C)NCC(O)COc1cccc2c1CCCC2=O (centres undefined),inactive,–
CCOc1ccc(-c2ccc(Cn3c(CC(C)(C)C(=O)O)c(SC(C)(C)C)c4cc(OCc5ccc(C)cn5)ccc43)cc2)cn1,inactive,–
COC(=O)C12C(=O)C(C)=C(O)C1(C)C(C)=CC1C34CCC(OC3=O)C(C)(C)C4CCC12C (centres undefined),inactive,–
